{"source": "PubChem BioAssay AID686978", "about": "(National Center for Advancing Translational Sciences (NCATS), 2013)", "note": "Among all 420,000 compounds or so, about 64,000 (15%) were called active. Inconclusive results (about 27%) are left out. Not all results are given here. A number with no mark means an inactive call. Calls follow the shape of the dose curve; as a rule, active = well fitted inhibition curve with a large enough effect; inconclusive = small, poorly fitted or top-dose-only effect; inactive = flat fitted curve, though single readings scatter. % is scaled to controls: 0 for no effect and ±100 for the full control effect; potency is read from the fitted curve at half-maximal effect."}
{"assay": "qHTS for Inhibitors of human tyrosyl-DNA phosphodiesterase 1 (TDP1): qHTS in cells in absence of CPT; also: nearly all actives have a fitted effect of over 55% in size", "conditions": "DT40 Tdp1-/- hTDP1 cells, no CPT, ATP luminescence, 48 h; activity change, negative = growth inhibition: at 46.2 µM (top of the series)", "in_short": "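Seeded 400 DT40-hTDP1 cells/well (vehicle DMSO, no 20 nM CPT); pinned compounds; ≥48 hr at 37 °C; CellTiter-Glo luminescence as viability measure.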", "units": {"activity change, negative = growth inhibition": "%"}}
{"smiles": "O=C(Nc1ccc(-c2nc3cc(NC(=O)c4ccccc4Cl)ccc3o2)cc1)c1ccccc1Cl", "Potency": "2.91 µM (active)"}
{"smiles": "Cc1ccc(-c2csc(NC(=O)c3cnccn3)n2)cc1C", "activity change, negative = growth inhibition": -9.21}
{"smiles": "COc1cc(/C=N/NC(=O)CNC(=O)c2ccncc2)ccc1OC(C)=O", "activity change, negative = growth inhibition": 5.66}
{"smiles": "CCO[C@H]1OC(C(=O)NCc2ccccc2)=C[C@@H](c2coc3ccccc3c2=O)[C@@H]1CCCO", "Potency": "9.2 µM (active)"}
{"smiles": "COc1ccc(Nc2ncc(C(=O)Nc3cc(C)ccc3OC)c3ccccc23)cc1", "Potency": "23.1 µM (active)"}
{"smiles": "CCC(=O)Nc1ccc2c(c1)nc(CCN1CCN(c3ccccn3)CC1)n2C", "activity change, negative = growth inhibition": -5.94}
{"smiles": "O=C(Nc1cccc(Cl)c1)c1cc(S(=O)(=O)N2CCCCC2)c[nH]1", "activity change, negative = growth inhibition": 3.97}
{"smiles": "Cc1ccc(C)c(N2CCN(S(=O)(=O)c3ccc4c(c3)C(C(C)C)C(=O)N4)CC2)c1", "note": "(stereo unspecified)", "Potency": "18.4 µM (active)"}
{"smiles": "CCOC(=O)c1cc2c(n(-c3ccc(C)cc3)c1=O)CCCC2=O", "activity change, negative = growth inhibition": -13.6}
{"smiles": "CCc1cccc(C)c1N(C(=O)Cn1c(CO)nc2ccccc21)C(C)COC", "note": "(stereo unspecified)", "activity change, negative = growth inhibition": -20.8}
{"smiles": "CCN(CC)S(=O)(=O)c1ccc(N2CCCC2)c(NC(=O)c2ccc([N+](=O)[O-])o2)c1", "Potency": "23.1 µM (active)"}
{"smiles": "CCN(CC)CCNc1ccc(Cl)cc1[N+](=O)[O-]", "activity change, negative = growth inhibition": -24.4}
{"smiles": "CCc1ccccc1NC1c2ccccc2C(=O)N1c1cccnc1", "note": "(stereo unspecified)", "activity change, negative = growth inhibition": -10.4}
{"smiles": "CCOc1ccc(C(=O)NC2CCN(S(=O)(=O)CC)CC2)cc1", "activity change, negative = growth inhibition": -14.8}
{"smiles": "Cc1ccc(NC(=O)CSc2nc(CSc3ccc(C)cc3)cc(=O)[nH]2)cc1", "activity change, negative = growth inhibition": -1.55}
{"smiles": "Cc1nc2cccnc2nc1C", "activity change, negative = growth inhibition": 10.1}
{"smiles": "Cc1ccc(Cl)cc1NC(=O)CSc1nccn1C", "activity change, negative = growth inhibition": -0.404}
{"smiles": "CCCN(CC(=O)Nc1ccc(C(N)=O)cc1)CC(=O)Nc1ccccc1C", "activity change, negative = growth inhibition": -26.5}
{"smiles": "NC(=O)c1oc2ccccc2c1NC(=O)CS(=O)(=O)c1ccccc1", "activity change, negative = growth inhibition": 14.4}
{"smiles": "COC(=O)c1ccccc1NC(=O)CSc1nc2c(c(=O)[nH]1)CCC2", "activity change, negative = growth inhibition": 5.57}
{"smiles": "COc1ccc(-c2n[nH]c(C)c2-c2ccccc2OC)c(O)c1", "Potency": "20.6 µM (active)"}
{"smiles": "CCOC(=O)c1c(NC(=O)CSc2nccc(=O)[nH]2)sc(C)c1C", "activity change, negative = growth inhibition": -3.03}
{"smiles": "Cc1cc(N/C=C\\C(=O)c2ccc(Cl)c(Cl)c2)no1", "activity change, negative = growth inhibition": -14.7}
{"smiles": "COc1ccc(OC)c(CNC(=O)CCc2nc(-c3cccs3)no2)c1", "activity change, negative = growth inhibition": -7.21}
{"smiles": "O=S(=O)(/C=C/c1ccccc1)NCCc1ccccn1", "activity change, negative = growth inhibition": 1.82}
{"smiles": "CN(C)c1ccc(/C=C/c2sc3ccccc3[n+]2CCCCBr)cc1", "Potency": "0.316 µM (active)"}
{"smiles": "Cc1nc(C)c(C(=O)Nc2ccc(C)c(F)c2)o1", "activity change, negative = growth inhibition": -0.916}
{"smiles": "Cc1ccnc(NC(=O)CCC(=O)N(CC(=O)NCCc2ccccc2)Cc2cccs2)c1", "activity change, negative = growth inhibition": -11.8}
{"smiles": "COc1ccc(Cn2ccn(CC(=O)Nc3cc(C)ccc3C)c(=O)c2=O)cc1", "activity change, negative = growth inhibition": 25}
{"smiles": "COc1ccc(NC(=O)c2sc3nc[nH]c(=O)c3c2C)cc1", "activity change, negative = growth inhibition": -20.4}
{"smiles": "COc1cccc(NC(C)=[N+](C)CCNS(=O)(=O)c2ccc(Cl)cc2)c1", "activity change, negative = growth inhibition": -23.4}
{"smiles": "Cc1ccc(N/C=C/C(=O)c2ccccc2)cc1C", "activity change, negative = growth inhibition": -14}
{"smiles": "Cc1nc(NC(CC(C)C)C(=O)O)c2nc(C)oc2n1", "note": "(stereo unspecified)", "activity change, negative = growth inhibition": 6.87}
{"smiles": "Cc1nnc(N(Cc2ccco2)C(=O)c2ccno2)s1", "activity change, negative = growth inhibition": -13.2}
{"smiles": "CC1CCN(C(=O)CCNC(=O)c2ccccc2)CC1", "activity change, negative = growth inhibition": -1.19}
{"smiles": "COc1cc(OC)cc(-c2c(-c3cccs3)c3cc(-c4ccc(OC)cc4F)ccc3n2C)c1", "Potency": "14.6 µM (active)"}
{"smiles": "O=C(CCc1ccccc1)NCc1cccnc1", "activity change, negative = growth inhibition": -13.8}
{"smiles": "O=C(Nc1c2c(nn1-c1ccccc1)CS(=O)(=O)C2)C1CCCC1", "activity change, negative = growth inhibition": -18.2}
{"smiles": "COc1nc(N(C)C)nc(N2CC(=O)N(CCNS(=O)(=O)c3ccc(C)cc3)C2=N)n1", "activity change, negative = growth inhibition": -15.3}
{"smiles": "Cn1cnc([N+](=O)[O-])c1Sc1n[nH]c(N)n1", "activity change, negative = growth inhibition": -15}
{"smiles": "CC(C)(C)NC(=O)C(=O)NCc1ccncc1", "activity change, negative = growth inhibition": -15.4}
{"smiles": "COc1cc(C2/C(=C(\\O)c3ccc4c(c3)CC(C)O4)C(=O)C(=O)N2Cc2ccco2)ccc1O", "note": "(stereo unspecified)", "activity change, negative = growth inhibition": 2.11}
{"smiles": "Cc1cc(C)c(NC(=S)N2CCCC2C(=O)O)c(C)c1", "note": "(stereo unspecified)", "activity change, negative = growth inhibition": -5.64}
{"smiles": "CCN(CCCNC(=O)c1c(C)oc2ncn(CC(C)C)c(=O)c12)Cc1ccccc1", "activity change, negative = growth inhibition": -17.9}
{"smiles": "COc1ccc2[nH]c(=O)c(CN(Cc3nnnn3CCc3ccccc3)CC3CCCO3)cc2c1", "note": "(stereo unspecified)", "Potency": "9.2 µM (active)"}
{"smiles": "Cc1ccc(OC(=O)c2cc3ccccc3o2)cc1", "activity change, negative = growth inhibition": -2.8}
{"smiles": "Cc1ccc(NC(=O)N2CCC(C(=O)NCc3ccc(F)cc3)CC2)cc1", "activity change, negative = growth inhibition": -21.1}
{"smiles": "CCCc1ccc(OCC(O)CN2CCN(CCO)CC2)cc1", "note": "(stereo unspecified)", "activity change, negative = growth inhibition": 10}
{"smiles": "Cc1ccc(C(=O)N/C(=C\\c2cn(C)c3ccccc23)C(=O)N2CCN(C)CC2)cc1", "activity change, negative = growth inhibition": 11.5}
{"smiles": "COc1ccc(/C=C/c2noc(-c3ccccc3O)n2)cc1OC", "activity change, negative = growth inhibition": -20.9}
{"smiles": "O=C(NCc1ccncc1)c1ccc(NS(=O)(=O)c2cccc([N+](=O)[O-])c2)cc1", "activity change, negative = growth inhibition": -6.11}
{"smiles": "c1ccc2c(CNn3cnnc3)cccc2c1", "activity change, negative = growth inhibition": 5.72}
{"smiles": "Cc1ccsc1C1C(C#N)=C(N)OC2=C1C(=O)CC(C)C2", "note": "(stereo unspecified)", "activity change, negative = growth inhibition": 11.3}
{"smiles": "O=C(COC(=O)c1cc(=O)[nH]c2ccccc12)NCc1cccc(Cl)c1", "activity change, negative = growth inhibition": -0.601}
{"smiles": "OC(c1cc(Cl)cc(Cl)c1)c1ncc(-c2ccccc2C(F)(F)F)[nH]1", "note": "(stereo unspecified)", "activity change, negative = growth inhibition": -29.3}
{"smiles": "CC1=NC2(CCCc3c2no[n+]3[O-])N(O)C1(C)C", "note": "(stereo unspecified)", "activity change, negative = growth inhibition": -12}
{"smiles": "CCOc1cc(/C=N/NC(=O)OC)ccc1OCCSc1ccc(Cl)cc1", "activity change, negative = growth inhibition": -27.1}
{"smiles": "CCc1nccn1CCC(=O)N1CCCC(N2CCN(c3ccccc3F)CC2)C1", "note": "(stereo unspecified)", "activity change, negative = growth inhibition": -2.17}
{"smiles": "CCOC(=O)c1c(NC(=S)Nc2ccccc2C)sc2c1CCC2", "activity change, negative = growth inhibition": -3.31}
{"smiles": "COc1ccc(OC)c(C(=O)c2ccc(C(=O)O)cc2)c1", "activity change, negative = growth inhibition": -7.17}
{"smiles": "O=[N+]([O-])c1cc([N+](=O)[O-])c(Oc2cc(F)cc(F)c2F)cc1NN1CCCCC1", "activity change, negative = growth inhibition": -23.3}
{"smiles": "O=C1C2C3C=CC(C3)C2C(=O)N1c1ccc(-c2nc3ccccc3c(=O)o2)cc1", "note": "(stereo unspecified)", "activity change, negative = growth inhibition": 15.5}
{"smiles": "O=C1CN(C(=O)COc2c(Cl)cccc2Cl)c2ccccc2N1", "activity change, negative = growth inhibition": -19.7}
{"smiles": "CC1CCCC(NC(=O)CN2CCN(Cc3ccc(Cl)cc3)C2=O)C1C", "note": "(stereo unspecified)", "Potency": "23.1 µM (active)"}
{"smiles": "C=CCC(Nc1ccccc1)c1cccc(OC)c1OC", "note": "(stereo unspecified)", "activity change, negative = growth inhibition": -27.1}
{"smiles": "CCOC(=O)[C@@H]1[C@H]2COc3ccc(Br)cc3[C@H]2N2C(=O)N(c3ccc(C)cc3)C(=O)[C@@]12C", "Potency": "20.6 µM (active)"}
